24 molecules from PubChem BioAssay (NCATS) can be followed below.

Inconclusive results are not listed. Activity calls are given as the source filed them. Unless noted, no rule for the calls is given here.

Experiment [1] in a line: qHTS profiling for inhibitors of Plasmodium falciparum (3D7) proliferation (AID 743322).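 Also: infected erythrocytes exposed to compound for 72 h before lysis; 100% = DMSO vehicle wells and 0% = 0.29 µM artemisinin.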 The settings on record: P. falciparum 3D7 proliferation; at 28.7 µM (top of the series). In short, it runs like this: (§1)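 Parasite DNA was quantified by SYBR Green I fluorescence (ex 485, em 535 nm) after overnight lysis in saponin/Triton buffer at room temperature. Cultures at 0.3% parasitemia and 2.5% hematocrit were first exposed to compound for 72 h at 37 C; signals were normalised to artemisinin (0.29 uM) and vehicle wells.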
A general note: In qHTS, concentration-response curves come from the screen itself.

The nature of experiment [2]: qHTS profiling for inhibitors of Plasmodium falciparum (DD2) proliferation (AID 743323). The following applies: lower = more inhibition; at 28.7 µM (top of the series). The gist of the method:
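1536-well qHTS; infected RBCs 0.3% parasitemia/2.5% Hct final; cpd 72 h 37 C 5% CO2; lysis buffer + SYBR Green I, o/n RT dark; FI 485/535; norm. to 0.29 uM artemisinin and DMSO, plate-stack corrected.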

Experiment [3] can be described thus: qHTS profiling for inhibitors of Plasmodium falciparum (HB3) proliferation (AID 743324; active = well fitted curve in the direction sought with a large enough effect; an effect the other way counts as inactive or inconclusive;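 also: 100% = DMSO vehicle wells and 0% = artemisinin-treated control wells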). The settings on record: Plasmodium falciparum HB3 blood-stage proliferation; at 28.7 µM (top of the series). In short, it runs like this: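 SYBR Green fluorescence (485 ex/535 em) of lysed cultures, incubated overnight at room temperature in the dark, quantifies parasite DNA. Infected erythrocytes at 0.3% parasitemia and 2.5% hematocrit were exposed 72 h; values normalized to DMSO and 0.29 uM artemisinin controls.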

The nature of experiment [4]: qHTS profiling of the MIPE4 collection as inhibitors of Plasmodium falciparum (3D7) proliferation (AID 743344).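 Also: scaled between DMSO vehicle wells and 0.29 µM artemisinin as full inhibition.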 The following applies: P. falciparum 3D7 in erythrocytes, SYBR Green DNA fluorescence, 72 h; at 28.5 µM (top of the series). The gist of the method: as §1
A short description of experiment [5]: qHTS profiling of the MIPE4 collection as inhibitors of Plasmodium falciparum (DD2) proliferation (AID 743345). The following applies: P. falciparum Dd2 in erythrocytes, SYBR Green DNA, 72 h; at 28.5 µM (top of the series). In short, it runs like this:
as §1

The nature of experiment [6]: qHTS profiling of the MIPE4 collection as inhibitors of Plasmodium falciparum (DD2) proliferation (Rep 2) (AID 743346). The settings on record: P. falciparum Dd2 in erythrocytes, SYBR Green DNA, 72 h; at 28.5 µM (top of the series). In short, it runs like this: as §1
Experiment [7] in a line: qHTS Assay for Identifying Gametocytocidal Compounds (AID 743244; active = well fitted curve in the direction sought with a large enough effect; an effect the other way counts as inactive or inconclusive;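 also: % is scaled to controls: 0 for no effect and ±100 for the full control effect; actives lower the fluorescent signal which means gametocytes are killed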). The following applies: P. falciparum 3D7 stage III-V gametocytes, alamarBlue, 72 h; stronger effect = lower value. The gist of the method: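 P. falciparum 3D7 stage III–V gametocytes (20,000 cells/well) were exposed to compounds for 72 h at 37 °C, 5% CO2. AlamarBlue was then added for 24 h; decreased resorufin fluorescence (Ex 525/Em 598 nm) indicated loss of viability.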

Consider `C[C@@H]1Cc2c([nH]c3cc(Cl)c(F)cc23)[C@]2(N1)C(=O)Nc1ccc(Cl)cc12`, for which, in experiment [1], the remaining parasite growth % (stronger effect = lower value) was -0.966%. In experiment [2], this molecule registered an activity, percent of control of 0.0887%. For the same molecule, the remaining proliferation (% of control), lower = more inhibition in experiment [3] is -0.181%.
On to `CCCC[C@@H]1C[C@@H](C(=O)NC([C@H](C)Cl)[C@H]2O[C@H](S)[C@H](O)[C@@H](O)[C@@H]2O)N(C)C1` (some centres not stated), for which, in experiment [1], the remaining parasite growth % (stronger effect = lower value) worked out at 39%. This molecule also showed an activity, percent of control in experiment [2] of 33.1%. In experiment [3], the remaining proliferation (% of control), lower = more inhibition came out at 31.5%. This molecule displayed a parasite growth, % of DMSO control in experiment [4] of 29.2%. This molecule gave a parasite growth remaining, % of DMSO control (lower = more inhibition) in experiment [5] of 38%. This molecule also returned a parasite growth, % of control (lower = inhibition) in experiment [6] of 28%.
On to `CC(C)(C)OC(=O)N[C@@H](Cc1ccc(O[S+](=O)([O-])c2ccccn2)cc1)C(=O)N1CCN(c2ccccc2)CC1`, for which, in experiment [1], the remaining parasite growth % (stronger effect = lower value) came out at 5.22%. For the same molecule, the activity, percent of control in experiment [2] was 11.4%. Further, the remaining proliferation (% of control), lower = more inhibition in experiment [3] was found to be 2.38%.
In the case of `CCN(CC)CCOc1ccc2c(=O)c3ccc(Cl)cc3n(CCN(CC)CC)c2c1`, the remaining parasite growth % (stronger effect = lower value) in experiment [1] was -1.28%. Besides, the activity, percent of control in experiment [2] stood at 0.385%. Also, the remaining proliferation (% of control), lower = more inhibition in experiment [3] is -0.0504%. In experiment [4], this molecule displayed a parasite growth, % of DMSO control of 4.98%. The molecule also yielded a parasite growth remaining, % of DMSO control (lower = more inhibition) in experiment [5] of 6.06%. The molecule also registered a parasite growth, % of control (lower = inhibition) in experiment [6] of 27.8%.
Take `O=C([C@H](Cc1ccc(O[S+](=O)([O-])c2cccnc2)cc1)N[S+](=O)([O-])c1ccccn1)N1CCN(c2ccccc2)CC1`: the remaining parasite growth % (stronger effect = lower value) in experiment [1] was found to be 6.76%. The molecule further registered an activity, percent of control in experiment [2] of 12.3%. Also, the remaining proliferation (% of control), lower = more inhibition in experiment [3] was 2.47%.
In the case of `Cc1nc2c(C#N)cccc2n1-c1ccc(C(=O)NC2CC2)s1`, in experiment [1], the remaining parasite growth % (stronger effect = lower value) amounted to 0.492%. The activity, percent of control in experiment [2] came out at 1.69%. The remaining proliferation (% of control), lower = more inhibition in experiment [3] was determined as 1.16%. The molecule also yielded a parasite growth, % of DMSO control in experiment [4] of 6.59%. The molecule also showed a parasite growth remaining, % of DMSO control (lower = more inhibition) in experiment [5] of 9.03%. The parasite growth, % of control (lower = inhibition) in experiment [6] stood at 10.3%.
With `CO[C@@]12[C@H](COC(N)=O)C3=C(C(=O)C(C)=C(N)C3=O)N1C[C@H]1N[C@H]12`, in experiment [1], the remaining parasite growth % (stronger effect = lower value) was -0.57%. Moreover, in experiment [2], the activity, percent of control was found to be 0.869%. In experiment [3], the remaining proliferation (% of control), lower = more inhibition is -0.956%.
In the case of `CCOc1ccc(F)cc1C1(O)C(N)=Nc2ccc(Cl)cc21` (configuration not stated), the remaining parasite growth % (stronger effect = lower value) in experiment [1] was determined as 0.18%. For the same molecule, the activity, percent of control in experiment [2] stood at 0.185%. The remaining proliferation (% of control), lower = more inhibition in experiment [3] is 1.54%. Moreover, the parasite growth, % of DMSO control in experiment [4] worked out at 5.08%. The same molecule returned a parasite growth remaining, % of DMSO control (lower = more inhibition) in experiment [5] of 6.08%. The same molecule showed a parasite growth, % of control (lower = inhibition) in experiment [6] of 8.34%.
`C[C@H]1CCN(C(=O)CC#N)C[C@H]1N(C)c1ncnc2[nH]ccc12` showed a parasite growth, % of DMSO control in experiment [4] of 69.9%. This molecule also showed a parasite growth remaining, % of DMSO control (lower = more inhibition) in experiment [5] of 98.8%. The molecule also yielded a parasite growth, % of control (lower = inhibition) in experiment [6] of 51.2%.
On to `O=C1C(=O)c2ccccc2C(O)=C1C1CCCCC1`, for which, in experiment [1], the remaining parasite growth % (stronger effect = lower value) is 3.7%. This molecule had an activity, percent of control in experiment [2] of 4.15%. In addition, the remaining proliferation (% of control), lower = more inhibition in experiment [3] stood at 3.28%.
In the case of `O=C1CCC(C2=C(O)c3ccccc3C(=O)C2=O)CC1`, in experiment [1], the remaining parasite growth % (stronger effect = lower value) turned out to be 7.05%. This molecule returned an activity, percent of control in experiment [2] of 6.83%. The remaining proliferation (% of control), lower = more inhibition in experiment [3] came to 5.38%.
Consider `O=CN(O)CCCP(=O)(O)O`, for which, in experiment [1], the remaining parasite growth % (stronger effect = lower value) was found to be 11.2%. This molecule had an activity, percent of control in experiment [2] of 11.8%. In experiment [3], the remaining proliferation (% of control), lower = more inhibition came out at 14.2%. The parasite growth, % of DMSO control in experiment [4] was 14.4%. In experiment [5], this molecule gave a parasite growth remaining, % of DMSO control (lower = more inhibition) of 19.9%. Besides, the parasite growth, % of control (lower = inhibition) in experiment [6] was determined as 17.4%.
`O=C(O)[C@H]1/C(=C/CO)O[C@@H]2CC(=O)N21`: the max response in experiment [7] was 8.98% (inactive).
Same read-out and setting: the figure for `CN(C)c1cc(NC(=O)CNC(C)(C)C)c(O)c2c1C[C@H]1C[C@H]3[C@H](N(C)C)C(=O)C(C(N)=O)=C(O)[C@@]3(O)C(=O)C1=C2O` is 7.63% (inactive).
For the molecule `N[C@@H](Cc1ccc(OS(=O)(=O)c2ccccn2)cc1)C(=O)N1CCN(c2ccccc2)CC1`, in experiment [1], the remaining parasite growth % (stronger effect = lower value) was 98.8%. This molecule gave an activity, percent of control in experiment [2] of 43.6%. Also, in experiment [3], the remaining proliferation (% of control), lower = more inhibition turned out to be 67%.
Regarding `C=C1C(=C/C=C2\CCC[C@]3(C)[C@@H]([C@H](C)CCCC(C)C)CC[C@@H]23)C[C@@H](O)C[C@@H]1O`, the max response in experiment [7] is -2.16% (inactive).
For `COc1cc(C)c2c(Oc3cccc(C(F)(F)F)c3)c(OC)cc(NCCCC(C)N)c2n1` (configuration not stated), in experiment [4], the parasite growth, % of DMSO control is 3.66%. The parasite growth remaining, % of DMSO control (lower = more inhibition) in experiment [5] was 6.22%. Further, the parasite growth, % of control (lower = inhibition) in experiment [6] amounted to 16%.
`CC(O)[C@@H]1NC(=O)[C@H](CCCCN)NC(=O)[C@@H](Cc2c[nH]c3ccccc23)NC(=O)[C@H](Cc2ccccc2)NC(=O)[C@@H](NC(=O)[C@H](N)Cc2ccccc2)CSSC[C@@H](C(=O)N[C@H](CO)[C@@H](C)O)NC1=O` (some centres not stated): in experiment [7], the max response was -8.72% (inactive).
In experiment [4], `COC1=C2C[C@H](C)C[C@H](OC)[C@@H](O)[C@@H](C)C=C(C)[C@H](OC(N)=O)[C@@H](OC)C=CC=C(C)C(=O)NC(=CC1=O)C2=O` returned a parasite growth, % of DMSO control of 5.44%. The molecule also displayed a parasite growth remaining, % of DMSO control (lower = more inhibition) in experiment [5] of 7.35%. Moreover, the parasite growth, % of control (lower = inhibition) in experiment [6] turned out to be 6.42%.
Consider `COC(=O)[C@H](Cc1ccc(O[S+](=O)([O-])c2cccc3cnccc23)cc1)N[S+](=O)([O-])c1ccc2cnccc2c1`, for which, in experiment [1], the remaining parasite growth % (stronger effect = lower value) was determined as 13.9%. For the same molecule, the activity, percent of control in experiment [2] amounted to 29.2%. Besides, in experiment [3], the remaining proliferation (% of control), lower = more inhibition turned out to be 6.01%.
On to `CC[C@]1(O)CC2CN(CCc3c([nH]c4ccccc34)[C@@](C(=O)OC)(c3cc4c(cc3OC)N(C)[C@H]3[C@@](O)(C(N)=O)[C@H](O)[C@]5(CC)C=CCN6CC[C@]43[C@@H]65)C2)C1` (some centres not stated), for which the max response in experiment [7] is -7.92% (inactive).
For `O=C([C@@H](Cc1ccc(O[S+](=O)([O-])c2ccccn2)cc1)N[S+](=O)([O-])c1cccc2cccnc12)N1CCN(c2ccccc2)CC1`, in experiment [1], the remaining parasite growth % (stronger effect = lower value) is -0.32%. The same molecule came in with an activity, percent of control in experiment [2] of 1.5%. In experiment [3], the remaining proliferation (% of control), lower = more inhibition is 0.71%.
With `O=C([C@H](Cc1ccc(O[S+](=O)([O-])c2ccccn2)cc1)N[S+](=O)([O-])c1cccnc1)N1CCN(c2ccccc2)CC1`, in experiment [1], the remaining parasite growth % (stronger effect = lower value) stood at 17.8%. The activity, percent of control in experiment [2] is 17.9%. Besides, the remaining proliferation (% of control), lower = more inhibition in experiment [3] was 2.38%.
The matching figures for `O=C([C@H](Cc1ccc(OS(=O)(=O)c2cccc3cnccc23)cc1)NS(=O)(=O)c1cccc2cnccc12)N1CCN(c2ccccc2)CC1`: -0.827%, 1.24% and 0.712%.
